Test results as given in PubChem BioAssay.
Several values for one entry are separate records, joined by “and”; a condition that tells them apart may be missing. Equal values may be shown once.

Assay: sensitizers of A549 cells to miR-34 induction, primary screen, imaging, A549 dox-inducible miR-34, nuclei and caspase counts (AID 1347080); note: test concentration not given here
Details: A549 miR-34 inducible, Hoechst nuclei count, 48 h; measured here: relative caspase fold change +Dox/-Dox

Question: For `O=C(O)c1cc2cc(F)ccc2[nH]1`, which fold change is on record?
Answer: 1.52

Question: Which fold change does the source give for `COc1ccc(-c2cc(=O)c3c(OC)c(OC)c(OC)c(OC)c3o2)cc1` here?
Answer: 0.924

Question: With `NC(=O)c1ccc[n+]([C@@H]2O[C@H](COP(=O)([O-])OP(=O)(O)OC[C@H]3O[C@@H](n4cnc5c(N)ncnc54)[C@H](O)[C@@H]3O)[C@@H](O)[C@H]2O)c1` as the molecule, how does the fold change read?
Answer: 1.3 and 1.13

Question: With `Cn1c(=O)[nH]c2ncn(C)c2c1=O` as the molecule, how does the fold change read?
Answer: 1.17

Question: For `NC1(C(=O)O)CC1`, which fold change is on record?
Answer: 1.33

Question: For `NCCCCN=C(N)N`, which fold change is on record?
Answer: 2.32

Question: For `N[C@@H](Cc1cc(I)c(Oc2ccc(O)c(I)c2)c(I)c1)C(=O)O`, which fold change is on record?
Answer: 0.994 and 1.44

Question: Which fold change does the source give for `Cc1cc(C(C)(C)CC(C)(C)C)ccc1OCCOCC[N+](C)(C)Cc1ccccc1` here?
Answer: 1.18 and 1.77

Question: Which fold change does the source give for `Cn1c(=O)c2[nH]c(C3CCCC3)nc2n(C)c1=O` here?
Answer: 1.51

Question: Which fold change does the source give for `CC(=O)N1CCN(c2ccc(OCC3CO[C@](Cn4ccnc4)(c4ccc(Cl)cc4Cl)O3)cc2)CC1` (stereo not given in full) here?
Answer: 2.72 and 0.263 and 1.79

Question: Which fold change does the source give for `NCCCCC(=O)O` here?
Answer: 1.48

Question: For `CN[C@H](CC(=O)O)C(=O)O`, which fold change is on record?
Answer: 0.738

Question: Which fold change does the source give for `CN1CCc2cccc3c2C1Cc1ccc(O)c(O)c1-3` (stereo not given) here?
Answer: 2.09 and 1.99

Question: With `COc1c2ccoc2cc2oc(=O)ccc12` as the molecule, how does the fold change read?
Answer: 0.824

Question: Which fold change does the source give for `C=C1c2c(Cl)ccc(O)c2C(O)=C2C(=O)[C@]3(O)C(O)=C(C(N)=O)C(=O)[C@@H](N(C)C)[C@@H]3[C@@H](O)[C@H]12` here?
Answer: 1.07

Question: Which fold change does the source give for `NC(N)=NC(=O)c1nc(Cl)c(N2CCCCCC2)nc1N` here?
Answer: 1.04

Question: For `CC(CN(C)C)CN1c2ccccc2Sc2ccccc21` (stereo not given), which fold change is on record?
Answer: 1.1 and 2.21

Question: Which fold change does the source give for `CC(C(=O)O)c1ccc(N2Cc3ccccc3C2=O)cc1` (stereo not given) here?
Answer: 1.39 and 0.964

Question: For `O=c1cc(-c2ccccc2)oc2c(O)c(O)ccc12`, which fold change is on record?
Answer: 0.979

Question: For `CC(C)(C)NC[C@H](O)c1ccc(O)c(CO)c1`, which fold change is on record?
Answer: 1.01

Question: With `CN1CCc2c(c3ccccc3n2Cc2ccccc2)C1` as the molecule, how does the fold change read?
Answer: 1.16

Question: Which fold change does the source give for `COc1cc2c(cc1OC)-c1cc3ccc(OC)c(OC)c3c[n+]1CC2` here?
Answer: 1.49 and 0.581

Question: With `NC(N)=NCCCCN=C(N)N` as the molecule, how does the fold change read?
Answer: 0.983 and 0.933

Question: Which fold change does the source give for `NCCCCN` here?
Answer: 1.7

Question: For `Cc1cc(/C=C/c2ccc3cc(N(C)C)ccc3[n+]2C)c(C)n1-c1ccccc1`, which fold change is on record?
Answer: 0.697

Question: Which fold change does the source give for `NCCSSCCN` here?
Answer: 2.84

Question: For `O=C1OC(=O)C2C3CCC(O3)C12` (stereo not given), which fold change is on record?
Answer: 0.974

Question: With `OCc1c[nH]c2ccccc12` as the molecule, how does the fold change read?
Answer: 0.867

Question: Which fold change does the source give for `CC1(C)S[C@@H]2[C@H](NC(=O)Cc3ccccc3)C(=O)N2[C@H]1C(=O)O` here?
Answer: 0.53 and 0.733

Question: For `CN(C)CCOC(c1ccccc1)c1ccccc1` (tested in a mixture with another compound), which fold change is on record?
Answer: 1.17 and 1.81

Question: With `NC(=O)CC[C@H](N)C(=O)O` as the molecule, how does the fold change read?
Answer: 0.852 and 0.867

Question: For `Oc1cc(O)c2c(c1)O[C@H](c1ccc(O)c(O)c1)[C@@H](O)C2`, which fold change is on record?
Answer: 2.1 and 1.09 and 0.901

Question: With `C1N2CN3CN1CN(C2)C3` as the molecule, how does the fold change read?
Answer: 0.914 and 0.53

Question: For `COc1cc(S(C)=O)ccc1-c1nc2ncccc2[nH]1` (stereo not given), which fold change is on record?
Answer: 1.41

Question: Which fold change does the source give for `CC(=O)Oc1ccccc1C(=O)Oc1ccccc1C(=O)O` here?
Answer: 0.828

Question: With `NCCCS(=O)(=O)O` as the molecule, how does the fold change read?
Answer: 2.79

Question: With `COC(=O)[C@H]1[C@H]2C[C@H]3c4[nH]c5ccccc5c4CCN3C[C@H]2CC[C@@H]1O` as the molecule, how does the fold change read?
Answer: 0.889 and 1.48

Question: With `Nc1nc(/C(=C/CC(=O)O)C(=O)N[C@@H]2C(=O)N3C(C(=O)O)=CCS[C@H]23)cs1` as the molecule, how does the fold change read?
Answer: 1.29

Question: Which fold change does the source give for `O=c1c2ccccc2oc2ccccc12` here?
Answer: 0.506

Question: For `C[N+](C)(C)CC(O)CC(=O)O` (stereo not given), which fold change is on record?
Answer: 0.677

Same assay, conditions: A549 miR-34 inducible, Hoechst nuclei count, 48 h; measured here: total cells with miR-34 induction; stronger effect = lower value

Question: With `O=C(O)c1cc2cc(F)ccc2[nH]1` as the molecule, how does the cell count read?
Answer: 9030

Question: Which cell count does the source give for `COc1ccc(-c2cc(=O)c3c(OC)c(OC)c(OC)c(OC)c3o2)cc1` here?
Answer: 6760

Question: Which cell count does the source give for `NC(=O)c1ccc[n+]([C@@H]2O[C@H](COP(=O)([O-])OP(=O)(O)OC[C@H]3O[C@@H](n4cnc5c(N)ncnc54)[C@H](O)[C@@H]3O)[C@@H](O)[C@H]2O)c1` here?
Answer: 8060 and 11500

Question: With `Cn1c(=O)[nH]c2ncn(C)c2c1=O` as the molecule, how does the cell count read?
Answer: 9800

Question: For `NC1(C(=O)O)CC1`, which cell count is on record?
Answer: 9670

Question: With `NCCCCN=C(N)N` as the molecule, how does the cell count read?
Answer: 10300

Question: With `N[C@@H](Cc1cc(I)c(Oc2ccc(O)c(I)c2)c(I)c1)C(=O)O` as the molecule, how does the cell count read?
Answer: 10000 and 11900

Question: With `Cc1cc(C(C)(C)CC(C)(C)C)ccc1OCCOCC[N+](C)(C)Cc1ccccc1` as the molecule, how does the cell count read?
Answer: 1940 and 8590

Question: Which cell count does the source give for `Cn1c(=O)c2[nH]c(C3CCCC3)nc2n(C)c1=O` here?
Answer: 9200

Question: Which cell count does the source give for `CC(=O)N1CCN(c2ccc(OCC3CO[C@](Cn4ccnc4)(c4ccc(Cl)cc4Cl)O3)cc2)CC1` (stereo not given in full) here?
Answer: 7410 and 7100 and 8230

Question: With `NCCCCC(=O)O` as the molecule, how does the cell count read?
Answer: 10300

Question: With `CN[C@H](CC(=O)O)C(=O)O` as the molecule, how does the cell count read?
Answer: 10900

Question: With `CN1CCc2cccc3c2C1Cc1ccc(O)c(O)c1-3` (stereo not given) as the molecule, how does the cell count read?
Answer: 7940 and 8770

Question: Which cell count does the source give for `COc1c2ccoc2cc2oc(=O)ccc12` here?
Answer: 8190

Question: For `C=C1c2c(Cl)ccc(O)c2C(O)=C2C(=O)[C@]3(O)C(O)=C(C(N)=O)C(=O)[C@@H](N(C)C)[C@@H]3[C@@H](O)[C@H]12`, which cell count is on record?
Answer: 8250

Question: Which cell count does the source give for `NC(N)=NC(=O)c1nc(Cl)c(N2CCCCCC2)nc1N` here?
Answer: 4710

Question: For `CC(CN(C)C)CN1c2ccccc2Sc2ccccc21` (stereo not given), which cell count is on record?
Answer: 7480 and 9410

Question: With `CC(C(=O)O)c1ccc(N2Cc3ccccc3C2=O)cc1` (stereo not given) as the molecule, how does the cell count read?
Answer: 9440 and 11300

Question: With `O=c1cc(-c2ccccc2)oc2c(O)c(O)ccc12` as the molecule, how does the cell count read?
Answer: 3960

Question: Which cell count does the source give for `CC(C)(C)NC[C@H](O)c1ccc(O)c(CO)c1` here?
Answer: 7950

Question: For `CN1CCc2c(c3ccccc3n2Cc2ccccc2)C1`, which cell count is on record?
Answer: 8940

Question: Which cell count does the source give for `COc1cc2c(cc1OC)-c1cc3ccc(OC)c(OC)c3c[n+]1CC2` here?
Answer: 8980 and 7680

Question: For `NC(N)=NCCCCN=C(N)N`, which cell count is on record?
Answer: 9930 and 7710

Question: Which cell count does the source give for `NCCCCN` here?
Answer: 9820

Question: For `Cc1cc(/C=C/c2ccc3cc(N(C)C)ccc3[n+]2C)c(C)n1-c1ccccc1`, which cell count is on record?
Answer: 1790

Question: With `NCCSSCCN` as the molecule, how does the cell count read?
Answer: 10300

Question: Which cell count does the source give for `O=C1OC(=O)C2C3CCC(O3)C12` (stereo not given) here?
Answer: 8750

Question: Which cell count does the source give for `OCc1c[nH]c2ccccc12` here?
Answer: 8210

Question: Which cell count does the source give for `CC1(C)S[C@@H]2[C@H](NC(=O)Cc3ccccc3)C(=O)N2[C@H]1C(=O)O` here?
Answer: 9610 and 11500

Question: For `CN(C)CCOC(c1ccccc1)c1ccccc1` (tested in a mixture with another compound), which cell count is on record?
Answer: 8830 and 11000

Question: With `NC(=O)CC[C@H](N)C(=O)O` as the molecule, how does the cell count read?
Answer: 10400 and 8420

Question: Which cell count does the source give for `Oc1cc(O)c2c(c1)O[C@H](c1ccc(O)c(O)c1)[C@@H](O)C2` here?
Answer: 10300 and 8130 and 5640

Question: For `C1N2CN3CN1CN(C2)C3`, which cell count is on record?
Answer: 8000 and 12000

Question: Which cell count does the source give for `COc1cc(S(C)=O)ccc1-c1nc2ncccc2[nH]1` (stereo not given) here?
Answer: 7350

Question: With `CC(=O)Oc1ccccc1C(=O)Oc1ccccc1C(=O)O` as the molecule, how does the cell count read?
Answer: 8700

Question: For `NCCCS(=O)(=O)O`, which cell count is on record?
Answer: 6500

Question: For `COC(=O)[C@H]1[C@H]2C[C@H]3c4[nH]c5ccccc5c4CCN3C[C@H]2CC[C@@H]1O`, which cell count is on record?
Answer: 10000 and 9150

Question: With `Nc1nc(/C(=C/CC(=O)O)C(=O)N[C@@H]2C(=O)N3C(C(=O)O)=CCS[C@H]23)cs1` as the molecule, how does the cell count read?
Answer: 12000

Question: Which cell count does the source give for `O=c1c2ccccc2oc2ccccc12` here?
Answer: 7550

Question: Which cell count does the source give for `C[N+](C)(C)CC(O)CC(=O)O` (stereo not given) here?
Answer: 6370
